# Assay outcomes (PubChem)
# Rows were chosen to be rich in hits. Some 4.1% of all compounds tested hit in one or more screens of this group.
# PolyA inh = blocks polyadenylation in yeast reporter cells; activity score, % at 12 µM; S. cerevisiae SKY197-pL101 polyadenylation reporter, beta-gal luminescence; efflux-impaired pdr1/pdr3 knockout yeast; score 100 = 6 SD above DMSO; AID 1875; actives 0.02% (n = 300,000);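 active = lowest replicate activity score at least 50, where 100 means six control SD above control mean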;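 also: yeast exposed to compound for 9 h at 30 °C; higher score means more reporter readthrough which indicates perturbed polyadenylation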
# hgDAF-12 ag = activates the H. glycines DAF-12 receptor ligand-binding domain | HEK293 GAL4-hgDAF12 UAS-luciferase reporter, agonist luminescence; normalized to butyrate control | activation, % at 6.8 µM | actives 1.8% (n = 370,000);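 active = activation above a cutoff set at the mean of all screened compounds plus 3 SD, cut at about 10% in these data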;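 also: 0% = DMSO wells and 100% = sodium butyrate wells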
# DAX1 inh-1 = inhibitors of DAX1 repression of SF-1 activated StAR promoter; HEK293T StAR-luciferase reporter, SF-1/DAX-1 repression relief; inhibition, % at 6.8 µM; actives 1.1% (n = 370,000);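 active = inhibition above the mean over all tested compounds plus 3 SD, cut at about 3.6% in these data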;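 also: 0% = DAX-1 cells with DMSO and 100% = cells lacking DAX-1 with DMSO; higher inhibition means more luminescence from relief of DAX-1 repression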
# ssDAF-12 act = S. stercoralis DAF-12 activation, primary screen; HEK293 ssDAF-12/GRIP1 lit1-tk-luc reporter, luminescence; % of 3 µM dafachronic acid response; activation, % at 6.8 µM; actives 1% (n = 370,000); AID 652126;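 active = activation above the mean over all tested compounds plus 3 SD, cut at about 0.9% in these data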;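 also: 0% = DMSO-only wells and 100% = 3 µM delta7-dafachronic acid wells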
# hcDAF12 agonist = activates DAF-12 receptor from parasite H. contortus. HEK293 hcDAF-12 lit1-tk-luc reporter, luminescence; 0% DMSO, 100% Δ7-dafachronic acid. activation, % at 6.8 µM. actives 1.4% (n = 370,000);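 active = activation above the mean of all tested compounds plus 3 SD, cut at about 5.5% in these data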;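 also: 100% = response to 3 µM Δ7-dafachronic acid high control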
# DAX1 inh-2 = inhibitors of human orphan nuclear receptor DAX1 (NR0B1). inhibition, % at 6.75 µM. actives 0.99% (n = 340,000). P51843. AID 504766. HEK293 Gal4-DAX1 luciferase reporter, luminescence;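 active = inhibition above the mean over all tested compounds plus 3 SD, cut at about 4.2% in these data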;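 also: 0% = DAX1-transfected cells with DMSO and 100% = empty-vector control cells with DMSO; inhibition shows as a rise in luminescence from relieved DAX1 repression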
# Target sequence (P51843 207-470 limits assumed): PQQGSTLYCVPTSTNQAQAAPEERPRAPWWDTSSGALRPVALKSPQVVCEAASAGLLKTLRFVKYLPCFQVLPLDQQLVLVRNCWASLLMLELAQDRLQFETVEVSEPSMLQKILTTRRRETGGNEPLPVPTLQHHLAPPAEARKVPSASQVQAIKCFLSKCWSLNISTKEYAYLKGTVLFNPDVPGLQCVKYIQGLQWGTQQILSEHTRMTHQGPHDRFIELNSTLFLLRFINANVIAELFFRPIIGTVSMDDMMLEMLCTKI
# * = called active by the depositor; . = not tested or not shown; ! = a repeat was not active.
SMILES,PolyA inh,hgDAF-12 ag,DAX1 inh-1,ssDAF-12 act,hcDAF12 agonist,DAX1 inh-2
COc1cccc(/C=C2\SC(=S)N(CC3CCCO3)C2=O)c1 (stereo not given),-10.2,12.7*,-0.8,-0.3,0.4,-0.9
CCOC(=O)[C@@]12CN(C(=O)OC(C)(C)C)CC=C1N(Cc1ccc(OC)cc1)C(=O)[C@H]2CC(=O)NCc1cccc(C(F)(F)F)c1,.,-4.0,0.1,-1.3,-1.2,.
Fc1ccccc1Nc1nc2ccccc2n2nnnc12,-7.0,5.3,0.3,1.1*,1.1,0.7
COc1cccc(/C=C2\CCc3ccccc3C2=O)c1,-9.2,13.6*,1.6,0.1,4.0,0.4
CC(Sc1ncccn1)C(=O)N1CCc2ccccc21 (stereo not given),.,-0.7,0.8,-0.7,5.8*,0.7
Cc1cccc(NC(=O)c2ccc3c(c2)OCCO3)c1C,-10.7,11.9*,1.7,0.0,3.8,-0.2
COc1ccc(Br)cc1C1Nc2cccc3cccc(c23)N1,-6.8,0.9,-0.1,-1.1,0.2,0.8
O=C(O)CSc1nc2c(c(C(F)(F)F)n1)CCCC2,-10.9,0.7,-0.3,-1.4,-0.1,5.1*!
Cc1nc2ccc(NC(=O)c3ccc(F)cc3F)cc2c(=O)[nH]1,.,4.4,-0.1,-0.3,3.0,.
O=C(N/N=C/c1ccc(O)c(O)c1)N/N=C/c1ccc(O)c(O)c1,-7.0,9.2,1.3,-0.5,7.3*,1.4
Cn1cnc(S(=O)(=O)Nc2ccc(OC(F)(F)F)cc2)c1,7.4,2.5,0.5,-1.4,0.9,5.5*
COc1ccccc1N(CC(=O)NC1CCCCC1)S(=O)(=O)c1ccccc1,-10.2,2.1,-0.2,-1.3,-2.3,-0.3
S=C(c1ccc(-c2cccc(Cl)c2)o1)N1CCOCC1,-27.3,13.1*,3.5,-0.4,5.5,3.1
CCOC(=O)CC(=O)CSc1nc2cc(C)ccc2cc1C,-13.6,-1.3,-0.2,-0.5,6.4*,0.9
Cc1ccc(NC(=O)CSc2nnc(C)c(=O)n2N)cc1Cl,-9.9,0.1,-0.7,-1.0,-0.1,-0.6
O=C(O)c1ccc(/C=N/Nc2nnnn2-c2ccccc2)cc1,0.7,0.0,0.4,1.6*,-0.2,-2.0
O=C(C[C@H]1C[C@H](C(=O)N2CCCCC2)[C@@]2(CCc3ccccc3)c3[nH]c4ccc(Cl)cc4c3CCN2C1=O)NCCN1CCOCC1,.,.,.,.,.,-0.5
C=CCNc1cccc2c1S(=O)(=O)N[C@H](CC(C)C)CO2,.,0.1,-0.8,-1.7,-0.5,.
Cc1cc(C(=O)Nc2ccc3c(c2)OCCO3)c(C)o1,-3.6,8.8,3.2,-0.4,4.4,0.5
Cc1ccc2nc(-c3cc(N)cc(N)c3)oc2c1,-4.3,-4.3,0.9,-1.8,-1.6,-3.4
c1csc(C2C3=C(Nc4ncnn42)c2ccccc2OC3)c1 (stereo not given),-12.8,-0.1,-0.4,1.1*,2.1,0.2
COc1cc(C(=O)Nc2ccc(C)cc2)c2ccccc2n1,-0.2,-0.3,-0.2,0.6,5.7*,-2.4
Cc1ccc(-n2nc3c(n2)/C(=N/O)CC/C3=N\O)cc1,1.6,12.2*,4.4*,0.9,5.0,-1.1
Cc1ccc2c(nc3s/c(=C/c4cccs4)c(=O)n32)c1C,.,4.0,-0.1,0.5,6.2*,2.1
O=C(Nc1ccc2[nH]ccc2c1)c1cc(-c2ccc(Cl)cc2)nc2ccccc12,.,5.7,0.1,0.8,6.2*,.
SMILES,PolyA inh,hgDAF-12 ag,DAX1 inh-1,ssDAF-12 act,hcDAF12 agonist,DAX1 inh-2
O=C1/C(=C/c2cccc(F)c2)CSc2sccc21,-6.2,-2.7,-0.7,-1.6,-2.0,0.1
NS(=O)(=O)c1ccc(N=Nc2c(O)c(C(=O)O)cc3ccccc23)cc1,-9.1,-3.3,-0.7,-1.5,1.0,0.1
O=c1c2ccccc2nc2ccc(NCc3ccco3)nn12,9.7,9.2,3.3,-0.1,2.6,5.2*
COc1ccc2oc(=O)c(C(=O)Nc3ccccc3C)cc2c1,-9.7,11.7*,1.9,0.4,4.4,2.9
O=C(NCc1ccco1)C(Cc1ccccc1)N1C(=O)c2ccccc2C1=O (stereo not given),-24.2,2.6,-0.6,-0.4,6.3*,0.6
CCCc1ccc(-c2cc(NC(=O)Cc3c[nH]c4ccccc34)ccc2Nc2cccnc2)cc1,.,1.8,-1.1,-0.3,2.1,.
C=CCNC(=S)Nc1sc2c(c1C(=O)OCC)CCN(C(=O)OCC)C2,-15.3,-1.7,-0.8,-1.3,-2.0,1.5
Cc1ccc(/C=N/NC(=O)Nc2ccccc2)o1,3.0,11.0*,2.3,0.0,4.4,2.1
O=C(O)c1ccc(SCc2cnc(Cl)s2)cc1,61.3*,-1.9,0.4,-1.1,-0.1,-0.6
CC(C)(C)C(c1nc2ccccc2[nH]1)n1c(-c2ccsc2)nc2ccccc21 (stereo not given),.,1.7,-1.5,-1.3,-2.2,.
CSc1ccc(C2Nc3cccc4cccc(c34)N2)cc1,5.2,0.3,-0.1,0.5,5.7*,-0.5
COc1ccc(N2C(=O)C(CC(N)=O)N(NC(=O)CCc3ccccc3)C2=O)cc1 (stereo not given),0.1,-1.4,0.2,-1.4,0.6,5.9*
Cc1ccccc1Nc1nc(N)nc(COC(=O)c2ccco2)n1,.,11.8*,2.4,0.5,3.5,2.8
CCOC(=O)c1ccc(S(=O)(=O)NNS(=O)(=O)c2ccc(C)cc2)cc1,12.0,1.8,-0.6,-0.2,-0.4,1.6
O=C(/C=C/c1ccc(Cl)cc1)NC1CC2CCC1C2 (stereo not given),-9.8,11.4*,0.8,-1.0,-1.1,-0.1
Cc1cc(C)c(C(=O)Nn2c(C)nc3ccccc3c2=O)cc1C,-12.7,-1.0,-0.2,-1.5,-0.5,-0.3
COc1ccc(C(O)c2nc(-c3cccc(C(=O)O)c3)cs2)cc1 (stereo not given),.,2.0,2.4,-1.1,-0.4,.
COc1cccc(/C=C2\SC(=S)N(CCC(=O)N3CCCCC3)C2=O)c1,-0.6,1.1,0.9,-0.6,0.0,0.1
O=C(NC1CC1)c1sc2ccccc2c1Cl,-12.0,2.3,0.5,-0.9,-1.8,-0.6
Cc1nc(Cl)sc1C(=O)Nc1ccc(C(C)(C)C)cc1,-5.1,4.6,-0.8,-0.1,0.9,5.2*
CC(C)Cc1cc(C(=O)Nc2cc(Cl)ccc2Cl)no1,2.3,0.0,0.3,-0.7,5.6,0.4
NS(=O)(=O)c1cccc(NC(=O)c2cc(=O)c3ccccc3o2)c1,13.2,4.5,0.1,-1.0,1.8,4.8*
Clc1cccc(Cc2c(C3CCCCC3)nc3c4ccccc4ccn23)c1,.,6.9,3.8*,0.5,6.3*,.
Fc1ccc(CSc2nnc3ccccn23)c(Cl)c1,-6.8,3.5,4.2*,-0.8,4.5,0.5
CCCCN(C(=O)CSc1cc(C)c2ccc(OC)cc2n1)c1c(N)n(Cc2ccccc2)c(=O)[nH]c1=O,-7.7,-3.6,-0.3,4.8*,1.7,-0.3
